Assay outcomes: PubChem BioAssay, National Center for Advancing Translational Sciences (NCATS)
In the library only some 21% were active in any assay of this set; here they are far more common.
Cycloheximide cs = Cycloheximide Counterscreen for Small Molecule Inhibitors of Shiga Toxin; AID 2314, 2010; 300,000 tested, 12% active; cell reporter, cycloheximide protein synthesis inhibition counterscreen; max response, %; in the data active = max response mostly above about 13%, no sharp cut-off; inactive = mostly below about 14%; also: read at 38.3 µM for the half of the compounds with a filed dose; 0% is about no effect
SARS PLP yeast = qHTS of Yeast-based Assay for SARS-CoV PLP. S. cerevisiae expressing SARS-CoV PLpro, growth rescue. Potency, µM (highest dose often 32.9 µM), for the others: top-dose activity, positive = growth rescue, usual class: activators. 330,000 tested, 0.19% active; also: potency is read from the fitted curve at half-maximal effect; 0% is about no effect; nearly all actives have a fitted effect of over 55% in size
Shiga inhibitor = A qHTS for Small Molecule Inhibitors of Shiga Toxin. inhibition, % at 38.7 µM. Vero cells, Shiga toxin protein synthesis inhibition reporter. AID 2315, 2010. 290,000 tested, 9.2% active; in the data active = inhibition mostly above about 28%, no sharp cut-off; inactive = mostly below about 43%; also: 0% is about no effect
NS1 function inh = qHTS Assay for Inhibitors of Influenza NS1 Protein Function; Potency, µM (highest dose often 46.1 µM), for the others: top-dose activity, positive = more growth; 270,000 tested, 0.4% active; AID 2326, 2010; also: potency is read from the fitted curve at half-maximal effect; actives are rising curves; nearly all actives have a fitted effect of over 50% in size
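S. cerevisiae expressing influenza A NS1, grown in glucose, washed, then diluted 1:100 into pH 6.0 -URA galactose medium with 23 nl compound. Growth recovery read as OD600; NS1-free strain serves as control.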
Pf growth 48h = Primary qHTS for delayed death inhibitors of the malarial parasite plastid, 48 hour incubation; 310,000 tested, 5.9% active; Potency, µM (highest dose often 28.7 µM), without a hit: top-dose activity change, negative = inhibition, usual class: inhibitors; AID 504832, 2011; P. falciparum luciferase growth in erythrocytes, 48 h; active = well fitted inhibition curve with a large enough effect; inconclusive = small, poorly fitted or top-dose-only effect, or another doubt; inactive = no such curve, though single readings can be large or run the other way; also: potency is read from the fitted curve at half-maximal effect; % is scaled to controls: 0 for no effect and ±100 for the full control effect
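Growth was read as firefly luciferase luminescence after a 48 h, 37 C, 5% CO2 exposure of compounds to reporter-bearing P. falciparum cultures (0.1% parasitemia, 2% hematocrit final) in Albumax-supplemented RPMI 1640.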
Pf growth 96h = Primary qHTS for delayed death inhibitors of the malarial parasite plastid, 96 hour incubation. P. falciparum luciferase reporter growth, 96 h. Potency, µM (titrated, usually from 28.7 µM), without a hit: at the highest dose activity change, negative = inhibition, usual class: inhibitors. 320,000 tested, 6.9% active; active = well fitted inhibition curve with a large enough effect; inconclusive = small, poorly fitted or top-dose-only effect, or another doubt; inactive = no such curve, though single readings can be large or run the other way; also: potency is read from the fitted curve at half-maximal effect; % is scaled to controls: 0 for no effect and ±100 for the full control effect
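Plates of compound plus infected erythrocytes (2% hematocrit, 0.05% parasitemia final) incubate 96 hours, 37 C, 5% CO2. Detection reagent added; reduced luminescence from the parasites' luciferase reporter flags inhibition.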
Active calls of the source: *; i = inactive; ? = inconclusive; . = no result shown; + = active, no number; [ ] = another dose, or the depositor's remark. Unless noted, calls follow the shape of the full dose curve.

SMILES | Cycloheximide cs | SARS PLP yeast | Shiga inhibitor | NS1 function inh | Pf growth 48h | Pf growth 96h
COc1ccc(/C=N/NC(=O)c2ccn[nH]2)cc1COc1ccc([N+](=O)[O-])c(C)c1 | 35* | -1% | 55* | 11% | ? | ?
N#Cc1ccccc1-c1csc(N2CCC(C(N)=O)CC2)n1 | . | . | . | . | 9% | 7%
CCc1cc(=O)oc2c3c(cc(OCC(=O)Nc4cccnc4)c12)OC(C)(C)CC3 | 1 | -14% | -1 | -23% | 2.1µM* | 2.9µM*
Cc1c(CC(=O)N2C[C@H]3C[C@@H](C2)c2cccc(=O)n2C3)c(=O)oc2cc3occ(C(C)(C)C)c3cc12 | -2 | -7% | -8 | -11% | -27% | 8.3µM*
C=CCNC(=O)COc1ccc(Br)cc1Cl | 33* | 1% | 56 | -22% | 59% | 143%
COc1cccc(C2C=C(c3ccc(Br)s3)Nc3ncnn32)c1OC (centres undefined) | 17 | -7% | -3 | -20% | ? | 2.3µM*
O=C(O)c1ccc2c(c1)C(=O)N(c1ccc([N+](=O)[O-])cn1)C2=O | -2 | -8% | -2 | -5% | 24% | 1%
C#CCOCCOCCOCCNc1nc(N2CCOCC2)nc(N2CCN(C(=O)CCCCCCCCCCNC(=O)[C@@H](CCC(=O)O)n3cc(CCCCCN)nn3)CC2)n1 | . | -1% | . | . | 15µM* | ?
Cc1nnc(NC(=O)NCN2C(=O)C3C4C=CC(C4)C3C2=O)s1 (centres undefined) | -3 | 5% | 1 | 2% | ? | 3.7µM*
O=C(Nc1ncc([N+](=O)[O-])s1)c1cccc([N+](=O)[O-])c1 | 43* | -8% | 105* | -76% | -45% | 0%
N#C/C(=C(/O)COc1ccccc1)c1nc2ccccc2s1 | -3 | . | -18 | . | -1% | 59%
Nc1c2c(nc3ccccc13)N(c1ccccc1)CC2 | 7 | 0% | 7 | -8% | 0% | ?
O=S(=O)(NCc1ccco1)N1CCOCC1 | -3 | 4% | -2 | -11% | 13% | 18%
CC(=O)N1CCc2cc(S(=O)(=O)C(C)CC(=O)Nc3ccc(OC(F)(F)F)cc3)ccc21 (centres undefined) | 29* | 6% | 16 | 16% | 0% | -15%
Cc1cccc(NC(=O)Nc2c(C)[nH]c(=O)[nH]c2=O)c1C | -2 | -1% | -4 | 1% | 21% | 4%
COc1cc(C(=S)N2CCOCC2)cc(OC)c1OC(=O)c1ccc(C)cc1 | -1 | -2% | -12 | 25% | ? | -25%
COC(=O)C(C)Oc1ccc(Cc2ncc(C(F)(F)F)cc2Cl)cc1 (centres undefined) | -1 | -5% | -6 | 4% | 4% | -2%
O=C(COC(=O)C1=COCCO1)NCc1ccc(F)cc1 | -3 | 3% | -7 | -5% | ? | 37%
O=C1CCCN1c1ccc(CNS(=O)(=O)c2ccc(F)cc2)cc1 | 14* | 12% | 24 | -6% | 24% | .
CCCCCn1ccc(=N)cc1 | 5 | 2% | -1 | 4% | 4.1µM* | 1.5µM*
O=[N+]([O-])c1ccccc1/C=N\N1CCN(Cc2ccccc2Cl)CC1 | 16* | 4% | 15 | -11% | 3% | -26%
O=C(CCCC(=O)OCC(Cl)=C(Cl)Cl)Nc1ccccc1 | 5 | -7% | -1 | -28% | 25% | 4%
CCOC(=O)C1CCN(c2nc(C)cc(C)c2C#N)CC1 | 2 | 0% | -6 | -2% | 16% | 1%
O=C(CCNC(=O)C1CCN(S(=O)(=O)c2ccc(F)cc2)CC1)NCc1ccccc1Cl | -6 | 7% | -11 | -4% | 6% | 4%
COc1ccccc1S(=O)(=O)Cc1ccc(C(=O)NCCN2CCCCCC2)o1 | -3 | 2% | 14 | 9% | -5% | ?
SMILES | Cycloheximide cs | SARS PLP yeast | Shiga inhibitor | NS1 function inh | Pf growth 48h | Pf growth 96h
C/C=C(/C)C(=O)O[C@@H]1c2c(ccc3ccc(=O)oc23)OC(C)(C)[C@@H]1OC(=O)/C(C)=C\C | -2 | -2% | -9 | 20% | 6.6µM* | 6.6µM*
CC(C)c1cc(C(=O)NNC(=S)NC2CCCCC2)cs1 | 32* | -5% | 51* | -5% | 120% | 102%
O=c1oc(Nc2ccccc2Cl)nc2ccccc12 | 23* | 1% | 31 | 1% | 114% | 55%
O=C(Nc1ccc(N2CCN(C(=O)c3ccco3)CC2)cc1)c1cccnc1Cl | -3 | 0% | 6 | 4% | 15% | -39%
CCCCn1c(C)cc2c(c1=O)[C@H]1O[C@](CCCC)(Cc3c1ccc1ccccc31)O2 | -2 | 1%[6.58 µM] | i | -3% | -20%[5.75 µM] | 6%[5.75 µM]
CSc1nc(N)c2c(C)c(C)sc2n1 | -2 | -2% | -1 | 2% | -2% | -5%
CCOc1ccc(-n2nc3c(SCCN4CCCC4)nnc(C)c3c2C)cc1 | -1 | -3% | -6 | 18% | ? | -6%
O=C(Nc1ccc2c(c1)OCO2)N1CCN(c2cccc(C(F)(F)F)c2)CC1 | 12* | -4% | 27* | -31% | 2% | .
COC(=O)COc1ccc(S(=O)(=O)NCc2ccco2)cc1Cl | -3 | -9% | -19 | -3% | 16% | 4%
CCC1CCCCN1C(=O)c1ccc(OC2CCN(Cc3ccccn3)CC2)cc1 (centres undefined) | -2 | -1% | -31 | 2% | -24% | -13%
CCCn1c(C)cc(C(=O)COC(=O)c2ccc[nH]c2=O)c1C | 29* | -23% | 45* | -24% | 86% | 73%
CCOc1ccc(CN(C)C(=O)CCc2ccc(S(=O)(=O)N3CCCCCC3)cc2)cc1 | . | 2% | . | . | 13µM* | ?
O=C(O)CC1(CC(=O)Nc2cc3ccccc3cn2)CCCCC1 | 2 | -2% | 2 | 6% | 1% | 2%
CCOc1ccc(C(=O)NC(=S)NCc2cccnc2)cc1 | 12 | -1% | 17 | -6% | 30% | 10µM*
Cc1ccc(-c2nnn(CC(=O)N(Cc3ccccc3F)C(C(=O)NC3CCCC3)c3ccncc3)n2)o1 (centres undefined) | -5 | 8% | 18 | -39% | 9.3µM* | ?
Cc1ccc(NC(=O)Nc2cccc(Cl)c2)c(C(=O)O)c1 | 24* | 0% | 56 | 0% | 39% | 12%
CC(C)NC(=O)CSc1nnc(-c2ccncc2)n1-c1ccccc1 | 10 | -9% | -19 | 0% | 38% | .
Cc1ccc(N2CC(C(=O)OCC(=O)Nc3ccc(F)cc3F)CC2=O)cc1 (centres undefined) | . | 5% | . | . | -15% | 1%
CCOC(=O)c1sc(N)c(C(=O)OC)c1C | 33* | -3% | 64* | -11% | 81% | 22%
COC(=O)c1ccc(CN2CCCC(C(=O)c3ccccc3OC)C2)cc1 (centres undefined) | -1 | 7% | -5 | 9% | 0% | -6%
CC(=O)c1cc(F)c(N2CCN(C(=O)c3ccco3)CC2)cc1C | 31* | -4% | 0 | -15% | 0% | .
CC(C)NC(=O)CN(Cc1ccc2c(c1)OCO2)C(=O)CCC(=O)Nc1ccccn1 | -8 | 0% | -3 | -12% | 6% | -3%
CCCCN1CC(COc2ccccc2)OC1=O (centres undefined) | 5 | 1% | 33 | -72% | 2% | 2.9µM*
